In the library only some 27% were active in any assay of this set; here they are far more common.
CYP2C9 inh – blockers of cytochrome P450 2C9 activity – biochemical, luminescence, ADME assay, primary screen; P11712; CYP2C9 Supersomes, luciferin-H conversion; inhibition, % at 5 µM; 20% of 96,000 active; AID 777, 2007;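 active = blocking of liver enzyme CYP2C9 beyond about 50% at 5 µM, limit read from the data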
CYP2C9 act – human CYP2C9 activators, primary screen, biochemical, luminescence | AID 1024, 2008 | Cytochrome P450 2C9 (Homo sapiens), P11712 | activation factor at 5 µM | recombinant CYP2C9, luciferin-H conversion; hits give high values; factor 1 = untreated enzyme, 0 = blocked | 1.4% of 96,000 active;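 active = activation factor of 2 or more for CYP2C9 at a 5 µM dose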
CYP2C19 act – human CYP2C19 activators, primary screen, biochemical, luminescence. Cytochrome P450 2C19 (Homo sapiens), P33261. recombinant CYP2C19, luciferin-H EGE luminescence; hits give high values; 0 = fully inhibited enzyme, 1 = untreated enzyme. activation factor at 5 µM. 96,000 tested, under 10 active. AID 1025, 2008;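 active = activation factor of at least 2 at 5 µM in the primary screen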
CYP2C19 inhib – blockers of cytochrome P450 2C19 activity – biochemical, luminescence, ADME assay, primary screen | CYP2C19 Supersomes, luciferin-H EGE luminescence, 30 min | inhibition, % at 5 µM | 21% of 96,000 active;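 active = CYP2C19 inhibition above a set limit at 5 µM in the primary screen, cut at about 50% in these data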
Cav3 T inh – Cav3.2 calcium influx blockers – cell-based, Fluo-4 calcium fluorescence, FDSS, MLSMR library, primary screen; Voltage-dependent T-type calcium channel subunit alpha-1H (Homo sapiens), O95180; Cav3.2-expressing cells; hits give low values; B-score at 10 µM; 4% of 100,000 active;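 active = single-dose well whose peak fluorescence ratio is a statistical outlier from its plate by either plate-standardised score or position-corrected B-score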
Target sequence (O95180 whole entry, looked up): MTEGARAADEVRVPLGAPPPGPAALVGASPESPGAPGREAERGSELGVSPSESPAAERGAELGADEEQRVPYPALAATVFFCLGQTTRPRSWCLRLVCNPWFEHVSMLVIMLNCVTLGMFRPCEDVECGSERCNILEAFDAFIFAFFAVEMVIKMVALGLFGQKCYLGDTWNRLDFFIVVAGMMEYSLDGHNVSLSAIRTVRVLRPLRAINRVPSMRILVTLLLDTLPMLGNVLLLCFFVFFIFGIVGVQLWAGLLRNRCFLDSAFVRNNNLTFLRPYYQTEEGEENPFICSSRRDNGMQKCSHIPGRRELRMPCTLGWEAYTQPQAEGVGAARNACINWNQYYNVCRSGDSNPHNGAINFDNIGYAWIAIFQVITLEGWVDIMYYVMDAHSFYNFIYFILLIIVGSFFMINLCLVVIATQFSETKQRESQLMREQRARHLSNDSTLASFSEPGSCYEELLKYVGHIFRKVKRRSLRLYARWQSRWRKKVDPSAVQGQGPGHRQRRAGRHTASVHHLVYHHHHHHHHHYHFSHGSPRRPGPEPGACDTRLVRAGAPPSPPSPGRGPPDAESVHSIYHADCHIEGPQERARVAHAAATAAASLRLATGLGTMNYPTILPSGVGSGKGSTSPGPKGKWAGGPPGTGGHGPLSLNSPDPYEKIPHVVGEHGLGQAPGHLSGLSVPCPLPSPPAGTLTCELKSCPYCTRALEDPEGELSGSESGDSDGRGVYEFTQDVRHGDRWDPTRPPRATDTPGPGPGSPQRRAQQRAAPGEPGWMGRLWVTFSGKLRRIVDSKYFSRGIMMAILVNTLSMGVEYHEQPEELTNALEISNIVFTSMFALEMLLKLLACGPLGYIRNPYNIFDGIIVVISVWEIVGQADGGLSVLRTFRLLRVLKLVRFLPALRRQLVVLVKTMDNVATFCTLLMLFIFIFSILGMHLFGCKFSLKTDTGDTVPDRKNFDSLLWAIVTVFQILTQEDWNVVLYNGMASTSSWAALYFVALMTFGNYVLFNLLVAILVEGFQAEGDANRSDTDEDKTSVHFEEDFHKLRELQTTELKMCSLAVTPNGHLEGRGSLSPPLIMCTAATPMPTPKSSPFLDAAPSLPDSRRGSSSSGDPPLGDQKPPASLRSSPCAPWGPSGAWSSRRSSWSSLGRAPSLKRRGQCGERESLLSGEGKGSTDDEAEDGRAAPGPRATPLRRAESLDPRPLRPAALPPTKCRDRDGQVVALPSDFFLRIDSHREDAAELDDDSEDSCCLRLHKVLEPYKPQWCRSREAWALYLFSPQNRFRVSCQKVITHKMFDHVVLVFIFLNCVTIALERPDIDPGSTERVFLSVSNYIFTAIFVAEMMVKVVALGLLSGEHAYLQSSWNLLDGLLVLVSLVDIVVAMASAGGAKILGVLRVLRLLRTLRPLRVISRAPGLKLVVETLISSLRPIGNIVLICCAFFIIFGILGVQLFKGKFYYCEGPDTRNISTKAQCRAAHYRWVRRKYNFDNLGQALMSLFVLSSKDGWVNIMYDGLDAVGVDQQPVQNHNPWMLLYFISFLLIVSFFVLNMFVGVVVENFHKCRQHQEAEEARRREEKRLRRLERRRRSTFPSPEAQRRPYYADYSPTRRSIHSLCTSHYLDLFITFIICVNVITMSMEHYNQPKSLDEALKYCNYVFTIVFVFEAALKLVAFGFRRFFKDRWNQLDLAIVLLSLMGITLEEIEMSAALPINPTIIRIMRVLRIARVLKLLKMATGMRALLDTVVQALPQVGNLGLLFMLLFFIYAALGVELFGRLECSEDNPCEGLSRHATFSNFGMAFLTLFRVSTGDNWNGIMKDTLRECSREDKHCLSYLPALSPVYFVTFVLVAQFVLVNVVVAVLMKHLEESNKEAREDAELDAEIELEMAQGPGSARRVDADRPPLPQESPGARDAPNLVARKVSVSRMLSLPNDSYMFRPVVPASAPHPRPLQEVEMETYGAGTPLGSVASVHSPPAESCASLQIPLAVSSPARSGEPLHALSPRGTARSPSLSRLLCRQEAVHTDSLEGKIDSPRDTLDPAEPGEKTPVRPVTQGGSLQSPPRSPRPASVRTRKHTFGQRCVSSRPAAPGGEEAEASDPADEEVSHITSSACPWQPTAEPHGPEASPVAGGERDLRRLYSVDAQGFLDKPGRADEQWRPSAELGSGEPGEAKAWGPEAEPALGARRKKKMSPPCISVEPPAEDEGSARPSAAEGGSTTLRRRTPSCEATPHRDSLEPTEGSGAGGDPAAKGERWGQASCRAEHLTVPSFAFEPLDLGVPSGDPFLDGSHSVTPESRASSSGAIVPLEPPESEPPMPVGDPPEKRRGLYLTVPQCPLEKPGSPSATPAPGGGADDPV
Hits are given with their value; n = inactive; x = no result shown.

SMILES	CYP2C9 inh	CYP2C9 act	CYP2C19 act	CYP2C19 inhib	Cav3 T inh
O=C(O)C1=C[C@H](c2cccs2)C[C@H](OCc2ccc(CO)cc2)O1	x	x	x	x	n
COc1ccc(S(=O)(=O)N(CC(=O)N2CCOCC2)Cc2ccccc2)cc1C	n	n	n	72.3	n
Cc1ccc[n+](CC(=O)Nc2cc(C(F)(F)F)ccc2Cl)c1	n	n	n	n	n
CC(Oc1ccc(Cl)cc1Cl)C(=O)Nc1ccc2oc(-c3ccncc3)nc2c1 (stereo not given)	61	n	n	55	n
CCC(=O)N1CCN(c2ccc(NC(=O)c3ccc(-c4ccccc4)cc3)cc2)CC1	n	n	n	n	x
Cc1ccc(-n2c(Cc3cccn3C)nnc2SCC(=O)Nc2nnc(C)s2)cc1	n	n	n	n	n
COC(=O)c1ccc(-n2nnnc2SCC(=O)Nc2ccccc2C(=O)OC)cc1	n	n	n	n	x
COc1ccc2nc3oc(C(=O)NCc4cccs4)cc3cc2c1	n	n	n	n	n
Cc1ccc(C(=O)c2cn[nH]c2-c2cc(Cl)ccc2O)cc1	79.8	n	n	95.7	n
COCCNC(=O)CN(c1ccc(C)cc1)S(=O)(=O)c1ccccc1	n	n	n	n	n
O=C(c1cc2c(s1)-c1ccccc1OC2)N1CCCC1	n	n	n	n	n
COc1cccc(Nc2nnc(SCC(=O)N(CC(C)C)CC(C)C)s2)c1	n	n	n	n	-7.2
CCCN1CCC(N(C)CCc2ccc(OC)c(OC)c2)CC1	n	n	n	n	n
Cn1c(O)c(C(C#N)=C2N=c3ccccc3=N2)c2ccccc21	n	n	n	n	n
CSc1nncn1/N=C/c1cc(Cl)ccc1F	n	n	n	n	n
CCCn1c(SCC(=O)c2cc(OC)ccc2OC)nnc1C(C)C	n	n	n	92	n
c1ccc(NCc2nc(-c3ccccc3)no2)cc1	76	n	n	87	n
COC(=O)C1N[C@@H]([C@@H](NC(=O)COc2ccccc2)C(=O)NCc2ccccc2)SC1(C)C (stereo not given in full)	x	x	x	x	n
O=C(Nc1cccc2ccccc12)/C(Cl)=C/c1ccccc1	n	3	n	n	n
COc1ccc(-c2noc(COc3ccccc3OC)n2)cc1OC	n	n	n	78	n
Cc1ccc(C)c2[nH]c(=O)c(CCNS(=O)(=O)c3ccccc3)cc12	61	n	n	76	n
COc1ccccc1CO/N=C/c1cccn1-c1nccc(N(C)C)c1C#N	90.7	n	n	98.9	n
CC(C)(C)NC(=O)C(c1ccccc1F)N(Cc1ccco1)C(=O)c1csnn1 (stereo not given)	n	n	n	n	n
CCOC(=O)CN1C(=O)C(C)(C)Oc2ccc(C(=O)Nc3ccccc3)cc21	n	n	n	n	n
Cc1cccc(C)c1NC(=O)C(=O)NCCOc1ccc(Cl)cc1	n	n	n	n	-3.6
SMILES	CYP2C9 inh	CYP2C9 act	CYP2C19 act	CYP2C19 inhib	Cav3 T inh
O=c1c2cnn(-c3ccccc3Cl)c2ncn1Cc1cccnc1	n	n	n	53	n
O=C1CN(c2ccc(Cl)cc2)C(=O)CN1NC(=S)Nc1ccc(Cl)cc1	n	n	n	n	n
CCn1c(C(=O)N2CCc3ccccc3C2)cc2sccc21	n	n	n	63	-5.6
CCOC(=O)C(NC(=O)c1ccccc1)=C1CCCCC1	n	n	n	n	x
COC(=O)CC1COc2ccccc2N1C(=O)c1ccc(OC)cc1 (stereo not given)	n	n	n	61.9	n
CCc1ccc(OC)c(S(=O)(=O)Nc2ccccc2C)c1	73	n	n	n	n
O=C(O)c1ccc(CNCc2c(Cl)cccc2Cl)cc1	n	n	n	n	n
Cc1ccc(OCCC(=O)Nc2c(C)n(C)n(-c3ccccc3)c2=O)cc1	n	n	n	n	n
Cc1ccc(N2C(=O)CSC2c2ccc3c(c2)OCO3)cc1 (stereo not given)	69	n	n	100	x
O=C(O)c1ccccc1C(=O)NNc1ccc(F)cc1	n	n	n	n	n
COCc1cc(C)nc(SCC(=O)Nc2cccc(C)c2C)c1C#N	n	n	n	n	x
COc1ccc(-c2nnc(SC(C)C(=O)Nc3c(C)n(C)n(-c4ccccc4)c3=O)o2)cc1 (stereo not given)	n	n	n	n	n
COc1cc2c(cc1OC)CN(C(=O)C(C)(C)C)CC2	n	n	n	n	n
O=c1c2cnn(-c3ccc(F)cc3)c2ncn1Cc1cccnc1	n	n	n	50	n
CCCS(=O)(=O)N1CCCC(C(=O)N2CCC(Cc3ccccc3)CC2)C1 (stereo not given)	50.7	n	n	68.8	n
c1ccc(-n2nnnc2Sc2n[nH]c(-c3ccncc3)n2)cc1	80	n	n	n	n
CC(Cc1ccccc1)C(=O)NCc1ccccn1 (stereo not given)	x	x	x	x	n
CN(C)C(=O)N1CCN(C(=O)c2ccco2)CC1	n	n	n	n	n
CCNC(=O)CSc1nc2ccccc2c(=O)n1CCCOC(C)C	61.7	n	n	76.4	x
COc1cccc(C2NC(=O)N(CCCC(=O)O)C(C)=C2C(=O)OCc2ccccc2)c1 (stereo not given)	x	x	x	x	n
Cc1[nH]nc(SCC(=O)N2CCC(C)CC2)c1[N+](=O)[O-]	n	n	n	n	n
CC(C)NC(=O)c1ccc(-c2ccc(Cl)c(C(F)(F)F)c2)o1	n	n	n	n	n
Cc1cccc(CC(=O)NCCn2c(C)cc3ccccc32)c1	x	x	x	x	n
COc1ccc(CC(=S)N2CCOCC2)cc1	n	n	n	96.0	n
CC1(C)C(=O)C2(C(=O)NCc3ccccc3)CCC1C2 (stereo not given)	n	n	n	70	n
SMILES	CYP2C9 inh	CYP2C9 act	CYP2C19 act	CYP2C19 inhib	Cav3 T inh
Cn1c(CNC(=O)Nc2ccccc2)nnc1SCc1ccccc1	n	n	n	n	n
C(=N\Nc1ncnc2sc3c(c12)CCC3)/c1ccncc1	82	n	n	83	n
CN(C)S(=O)(=O)N(CC(=O)Nc1ccc2ccccc2c1)c1ccccc1	x	x	x	x	-9.5
COc1ccc(C(=O)Nc2ccc(S(=O)(=O)N3CCCCC3)cc2)cc1OC	n	n	n	n	n
NCCCN1CCOCC1	n	n	n	n	n
O=S(=O)(c1ccc(N2CCN(CCO)CC2)nc1)N1CCCCC1	x	x	x	x	n
C=CCN(C/C(=N\O)c1sc(C(=O)OCC)nc1C)c1cccc(Br)c1	x	x	x	x	n
CC(C)N(Cc1nc(-c2ccccc2)no1)C(=O)CN(C)S(=O)(=O)c1ccc(Br)cc1	58	n	n	52	n
CCSc1nnc(NC(=O)C2CCCN(S(=O)(=O)c3cnc[nH]3)C2)s1 (stereo not given)	74.0	n	n	n	n

Screening data: PubChem BioAssay, several laboratories
